Experimental data reported in the supplement of paper PMC11732987, “Enantioselective OTUD7B fragment discovery through chemoproteomics screening and high-throughput optimisation” (Communications Chemistry, 2025).

Assays:
Experiment in all cases: log2 ratio of Biotin-Ahx-Ub-VS probe labelling (fragment/DMSO); higher = less target engagement (more negative = stronger competition), active = hit call of the paper (q ≤ 0.05, log2 ratio ≤ -1)
Conditions in all cases: compound concentration: 200 uM; treatment time: 3 h
OTUD6B = molecular target: T1, OTUD6B (UniProt Q8N6M0)
T1 sequence (whole entry): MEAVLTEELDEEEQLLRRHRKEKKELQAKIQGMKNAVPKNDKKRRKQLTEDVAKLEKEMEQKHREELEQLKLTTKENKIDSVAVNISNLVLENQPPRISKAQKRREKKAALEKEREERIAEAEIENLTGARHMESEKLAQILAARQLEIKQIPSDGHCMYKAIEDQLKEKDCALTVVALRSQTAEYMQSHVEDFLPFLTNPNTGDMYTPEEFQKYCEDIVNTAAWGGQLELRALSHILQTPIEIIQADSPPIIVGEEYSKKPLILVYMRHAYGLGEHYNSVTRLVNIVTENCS
How it was run: (§1)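 The table lists average log2 ratios of fragment over vehicle, from an unpaired t-test on global-median-normalised Spectronaut label-free quantities. Proteins with ≥2 unique peptides were used. Samples were HEK293T lysate (495 µg) treated in triplicate with fragment at 200 µM or vehicle for 3 h, then with Biotin-Ahx-Ub-VS (0.5 µM final) for 1 h, with labelled DUBs NeutrAvidin-enriched and run by diaPASEF LC-MS/MS.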

OTUD7B = molecular target: T2, OTUD7B (UniProt Q6GQQ9)
T2 sequence (whole entry): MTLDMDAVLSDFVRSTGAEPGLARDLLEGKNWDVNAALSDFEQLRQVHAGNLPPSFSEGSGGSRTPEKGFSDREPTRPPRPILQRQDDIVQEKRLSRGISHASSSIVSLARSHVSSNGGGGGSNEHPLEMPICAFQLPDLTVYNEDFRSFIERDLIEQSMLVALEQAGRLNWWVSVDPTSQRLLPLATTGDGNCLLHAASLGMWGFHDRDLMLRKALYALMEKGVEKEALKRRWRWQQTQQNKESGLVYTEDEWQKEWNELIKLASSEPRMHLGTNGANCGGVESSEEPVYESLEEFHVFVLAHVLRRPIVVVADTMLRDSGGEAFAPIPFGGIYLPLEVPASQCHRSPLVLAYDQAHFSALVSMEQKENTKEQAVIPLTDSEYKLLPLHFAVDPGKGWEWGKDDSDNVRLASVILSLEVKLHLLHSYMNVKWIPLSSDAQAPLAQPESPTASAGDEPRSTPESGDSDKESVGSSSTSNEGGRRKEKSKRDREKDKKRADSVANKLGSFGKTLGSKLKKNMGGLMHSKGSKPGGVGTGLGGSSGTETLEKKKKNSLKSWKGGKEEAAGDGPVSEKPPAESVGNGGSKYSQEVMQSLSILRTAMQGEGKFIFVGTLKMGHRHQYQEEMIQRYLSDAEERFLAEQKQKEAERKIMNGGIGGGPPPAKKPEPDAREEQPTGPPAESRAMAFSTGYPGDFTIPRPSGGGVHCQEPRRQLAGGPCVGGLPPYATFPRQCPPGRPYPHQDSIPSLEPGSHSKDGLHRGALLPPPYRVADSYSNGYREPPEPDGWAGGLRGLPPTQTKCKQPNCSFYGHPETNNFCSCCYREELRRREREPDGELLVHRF
How it was run: as §1

PRPF8 = PRPF8 (UniProt Q6P2Q9)
How it was run: as §1

PSMD7 = molecular target: T3, PSMD7 (UniProt P51665)
T3 sequence (whole entry): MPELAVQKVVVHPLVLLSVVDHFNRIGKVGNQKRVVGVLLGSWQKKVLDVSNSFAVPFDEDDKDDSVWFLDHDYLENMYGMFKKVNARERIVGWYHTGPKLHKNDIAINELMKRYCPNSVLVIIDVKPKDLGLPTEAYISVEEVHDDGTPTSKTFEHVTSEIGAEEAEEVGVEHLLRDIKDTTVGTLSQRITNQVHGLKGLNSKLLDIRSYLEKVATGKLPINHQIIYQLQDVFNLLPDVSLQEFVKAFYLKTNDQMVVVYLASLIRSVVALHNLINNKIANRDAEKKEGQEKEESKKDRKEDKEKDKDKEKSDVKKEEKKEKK
How it was run: as §1

UCHL1 = UCHL1 (UniProt P09936)
Chain of UCHL1 (P09936 whole entry, looked up): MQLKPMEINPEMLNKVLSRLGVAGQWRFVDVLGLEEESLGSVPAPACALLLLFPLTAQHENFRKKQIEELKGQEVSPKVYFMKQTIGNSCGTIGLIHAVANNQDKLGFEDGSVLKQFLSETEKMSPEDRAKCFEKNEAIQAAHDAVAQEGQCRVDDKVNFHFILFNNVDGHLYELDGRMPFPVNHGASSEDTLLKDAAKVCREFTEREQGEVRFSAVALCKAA
How it was run: as §1

UCHL3 = molecular target: T4, UCHL3 (UniProt P15374)
T4 sequence (whole entry): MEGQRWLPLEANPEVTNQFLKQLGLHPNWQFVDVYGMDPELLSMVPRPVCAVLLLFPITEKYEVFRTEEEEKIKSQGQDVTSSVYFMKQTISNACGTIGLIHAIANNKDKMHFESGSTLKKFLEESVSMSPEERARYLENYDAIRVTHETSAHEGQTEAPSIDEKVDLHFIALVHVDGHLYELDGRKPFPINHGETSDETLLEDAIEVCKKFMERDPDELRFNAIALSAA
How it was run: as §1

UCHL5 = molecular target: T5, UCHL5 (UniProt Q9Y5K5)
T5 sequence (whole entry): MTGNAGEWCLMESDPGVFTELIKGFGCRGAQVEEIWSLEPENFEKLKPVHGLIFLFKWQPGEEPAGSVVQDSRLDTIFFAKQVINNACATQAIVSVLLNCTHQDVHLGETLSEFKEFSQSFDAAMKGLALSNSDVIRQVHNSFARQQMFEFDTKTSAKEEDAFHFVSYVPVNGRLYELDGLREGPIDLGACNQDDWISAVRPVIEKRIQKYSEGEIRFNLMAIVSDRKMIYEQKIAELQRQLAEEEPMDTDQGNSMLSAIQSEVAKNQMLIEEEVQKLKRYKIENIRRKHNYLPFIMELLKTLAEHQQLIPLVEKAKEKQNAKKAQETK
How it was run: as §1

USP10 = USP10 (UniProt Q14694)
Chain of USP10 (Q14694 whole entry): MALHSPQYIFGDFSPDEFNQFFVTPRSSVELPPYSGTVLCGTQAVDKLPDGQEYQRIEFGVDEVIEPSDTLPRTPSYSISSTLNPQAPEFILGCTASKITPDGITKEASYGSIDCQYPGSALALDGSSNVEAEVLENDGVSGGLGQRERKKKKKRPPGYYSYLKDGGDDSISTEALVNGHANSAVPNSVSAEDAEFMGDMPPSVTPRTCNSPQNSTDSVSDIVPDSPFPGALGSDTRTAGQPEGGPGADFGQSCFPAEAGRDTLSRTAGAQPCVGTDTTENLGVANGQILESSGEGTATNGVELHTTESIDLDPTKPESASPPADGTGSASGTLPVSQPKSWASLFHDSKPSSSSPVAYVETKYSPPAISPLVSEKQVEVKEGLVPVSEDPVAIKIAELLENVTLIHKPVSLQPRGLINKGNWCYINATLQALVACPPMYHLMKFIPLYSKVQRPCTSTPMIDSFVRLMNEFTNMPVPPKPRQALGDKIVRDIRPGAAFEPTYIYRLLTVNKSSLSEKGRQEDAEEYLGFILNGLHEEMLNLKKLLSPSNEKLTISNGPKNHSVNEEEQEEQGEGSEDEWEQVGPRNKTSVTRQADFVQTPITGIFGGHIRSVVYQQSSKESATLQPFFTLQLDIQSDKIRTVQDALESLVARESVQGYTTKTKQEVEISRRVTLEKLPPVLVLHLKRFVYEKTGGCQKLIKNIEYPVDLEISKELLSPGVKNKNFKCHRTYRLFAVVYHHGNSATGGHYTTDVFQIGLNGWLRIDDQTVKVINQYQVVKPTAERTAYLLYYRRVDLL
How it was run: as §1

USP15 = molecular target: T6, USP15 (UniProt Q9Y4E8)
T6 sequence (whole entry): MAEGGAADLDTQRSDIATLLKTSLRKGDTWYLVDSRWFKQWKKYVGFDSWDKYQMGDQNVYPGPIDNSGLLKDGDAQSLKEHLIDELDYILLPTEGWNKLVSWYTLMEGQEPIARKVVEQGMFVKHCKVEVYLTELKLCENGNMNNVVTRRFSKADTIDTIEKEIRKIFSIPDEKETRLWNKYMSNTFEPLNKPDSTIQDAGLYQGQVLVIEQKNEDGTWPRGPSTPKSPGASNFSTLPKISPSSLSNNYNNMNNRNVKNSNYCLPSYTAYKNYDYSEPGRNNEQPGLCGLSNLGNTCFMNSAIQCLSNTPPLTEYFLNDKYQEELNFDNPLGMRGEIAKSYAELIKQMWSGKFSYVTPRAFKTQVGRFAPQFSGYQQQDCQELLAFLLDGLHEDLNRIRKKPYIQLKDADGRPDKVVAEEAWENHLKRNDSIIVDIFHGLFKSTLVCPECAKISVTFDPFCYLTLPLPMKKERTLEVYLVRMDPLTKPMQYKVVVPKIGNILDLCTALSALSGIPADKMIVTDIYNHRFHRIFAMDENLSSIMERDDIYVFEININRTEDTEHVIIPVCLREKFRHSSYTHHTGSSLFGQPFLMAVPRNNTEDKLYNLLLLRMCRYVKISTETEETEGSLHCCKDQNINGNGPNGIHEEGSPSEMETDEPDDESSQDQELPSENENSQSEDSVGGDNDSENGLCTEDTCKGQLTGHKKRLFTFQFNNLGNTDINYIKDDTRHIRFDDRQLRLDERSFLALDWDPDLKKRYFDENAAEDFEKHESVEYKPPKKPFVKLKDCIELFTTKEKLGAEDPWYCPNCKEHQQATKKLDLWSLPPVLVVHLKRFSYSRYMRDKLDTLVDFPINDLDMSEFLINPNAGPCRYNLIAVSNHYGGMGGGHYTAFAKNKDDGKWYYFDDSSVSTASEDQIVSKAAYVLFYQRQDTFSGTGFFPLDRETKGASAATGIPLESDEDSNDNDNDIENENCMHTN
How it was run: as §1

USP16 = USP16 (UniProt Q9Y5T5)
Chain of USP16 (Q9Y5T5 whole entry, looked up): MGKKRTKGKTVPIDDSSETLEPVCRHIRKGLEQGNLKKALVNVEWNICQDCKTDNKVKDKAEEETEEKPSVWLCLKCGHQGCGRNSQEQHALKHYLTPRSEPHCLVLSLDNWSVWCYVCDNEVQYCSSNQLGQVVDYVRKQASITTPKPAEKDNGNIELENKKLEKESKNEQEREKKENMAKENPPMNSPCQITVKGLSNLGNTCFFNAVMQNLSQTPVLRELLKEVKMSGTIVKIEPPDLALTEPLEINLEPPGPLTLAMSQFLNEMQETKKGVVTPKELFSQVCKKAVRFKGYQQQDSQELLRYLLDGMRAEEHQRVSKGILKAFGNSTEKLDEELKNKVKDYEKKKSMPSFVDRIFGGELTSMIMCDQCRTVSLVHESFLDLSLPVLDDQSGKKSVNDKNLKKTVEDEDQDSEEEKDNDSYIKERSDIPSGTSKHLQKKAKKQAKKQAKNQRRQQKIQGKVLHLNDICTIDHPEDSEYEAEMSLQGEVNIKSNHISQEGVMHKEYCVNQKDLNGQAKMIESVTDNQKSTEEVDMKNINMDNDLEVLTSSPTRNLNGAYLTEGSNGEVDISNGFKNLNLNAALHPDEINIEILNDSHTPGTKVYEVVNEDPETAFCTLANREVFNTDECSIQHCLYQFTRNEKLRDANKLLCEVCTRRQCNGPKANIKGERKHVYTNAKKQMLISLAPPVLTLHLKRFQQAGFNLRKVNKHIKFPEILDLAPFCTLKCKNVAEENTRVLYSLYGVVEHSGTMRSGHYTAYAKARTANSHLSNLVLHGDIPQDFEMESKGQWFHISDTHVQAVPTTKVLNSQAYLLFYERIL
How it was run: as §1

Measured: log2 ratio of Biotin-Ahx-Ub-VS probe labelling

O=C(CCl)N1CCC(=C(F)CO)C1
active: UCHL1 -1.56
inactive: OTUD6B 0.0579 | OTUD7B 0.0673 | PRPF8 0.202 | PSMD7 0.0975 | UCHL3 -0.0974 | UCHL5 0.0121 | USP10 -0.107 | USP15 -0.156 | USP16 -0.506
